Hit rate of the full screen: of about 2,300 compounds, about 330 (14%) showed activity.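 How the source made its calls: active = median modified Z-score above 1.96; inactive = 1.96 or below.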 A selection follows.
Test system: HepG2 Srxn1-GFP reporter cells (+30 nM CDDO-Me)
Experiment: Srxn1-GFP intensity median modified Z-score relative to plate median; higher = stronger NRF2 / oxidative stress reporter activation, active = hit call of the paper
Conditions: 10 µM; exposure time: 24h
Summary of the method: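 HepG2 Srxn1-GFP BAC reporter cells were seeded at 20,000 per well in 96-well plates and co-exposed for 24 h to compound at 10 μM and an NRF2 activator at 30 nM, with DMSO at ≤0.1%, in three replicate plates. Cells were fixed with formaldehyde, stained with Hoechst and imaged by confocal microscopy, and cytoplasmic GFP was measured per cell, with images holding under 100 cells discarded. The reported value is the median over replicates of each plate's modified Z-score of GFP intensity. For this score, scaling used 1.4826 × median absolute deviation.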

Row | SMILES | Srxn1-GFP intensity median modified Z-score
1 | CN[C@@H]1C(O)[C@@H](O[C@@H]2[C@@H](O)[C@H](O[C@H]3OC(CN)=CC[C@H]3N)[C@@H](N)C[C@H]2N)OC[C@]1(C)O (stereo not given in full) [euspeclibcmpd452] | -0.626 (inactive)
2 | CCN(CC)CCNC(=O)c1cc(Br)c(N)cc1OC [euspeclibcmpd1122] | 0 (inactive)
3 | Oc1ccc(O)cc1 [euspeclibcmpd672] | 0.74 (inactive)
4 | Cc1[nH]c(=O)[nH]c1O [euspeclibcmpd1742] | -0.283 (inactive)
5 | CC(=O)c1c(O)c(C)c(O)c2c1OC1=CC(=O)C(C(C)=O)C(=O)C12C (stereo not drawn) [euspeclibcmpd1449] | 12.3 (active)
6 | C=CC/C1=C\C(C)C[C@H](C)C[C@H](OC)[C@H]2O[C@@](O)(C(=O)C(=O)N3CCCCC3C(=O)O[C@H](/C(C)=C/C3CC[C@@H](O)[C@H](OC)C3)[C@H](C)[C@@H](O)CC1=O)[C@H](C)C[C@@H]2OC (stereo not given in full) [euspeclibcmpd642] | 0.0384 (inactive)
7 | COC(=O)CCC(C)[C@H]1CCC2C3C(C[C@H](O)[C@@]21C)[C@@]1(C)CC[C@@H](O)C[C@H]1C[C@H]3O (stereo partly drawn) [euspeclibcmpd1539] | -0.423 (inactive)
8 | CCCOc1ccc(C(=O)OCCN(CC)CC)cc1N [euspeclibcmpd842] | -0.601 (inactive)
9 | Cc1cc(CC(C)CC(C)(C)C)n(O)c(=O)c1 (stereo not drawn) [euspeclibcmpd627] | 0.455 (inactive)
10 | CC(C)CC(NC(=O)C(C)N)C(=O)O (stereo not given) [euspeclibcmpd2380] | -0.0851 (inactive)
11 | Cc1cc(=O)c(C(=O)NC(C(=O)NC2C(=O)N3C(C(=O)O)=C(CSc4nnnn4C)CSC23)c2ccc(O)cc2)c[nH]1 (stereo not given) [euspeclibcmpd2006] | -0.441 (inactive)
12 | CC1(C)SC2C(NC(=O)C(C(=O)O)c3ccsc3)C(=O)N2C1C(=O)O (stereo not given) [euspeclibcmpd2129] | -0.127 (inactive)
13 | CC(NS(=O)(=O)c1cccc(Cl)c1)C1CCCO1 (stereo not given) | 1.74 (inactive)
14 | COc1ccc2cc1Oc1ccc(cc1)C[C@H]1c3cc(c(OC)cc3CCN1C)Oc1c(OC)c(OC)cc3c1[C@H](C2)N(C)CC3 [euspeclibcmpd1476] | 21.7 (active)
15 | Cc1ccc(-n2c(C)cc(C(=O)Cn3ncc(Cl)c(Cl)c3=O)c2C)cc1 | 29 (active)
16 | C[C@]12CCC(=O)CC1=CCC1C2[C@@H](O)C[C@@]2(C)C1CC[C@]2(O)C(=O)COC(=O)CCC(=O)O (stereo not given in full) [euspeclibcmpd152] | -0.766 (inactive)
17 | O=C1CC2(CCCC2)CC(=O)N1CCCCN1CCN(c2ncccn2)CC1 [euspeclibcmpd948] | 0.569 (inactive)
18 | CCc1[nH]c(=N)[nH]c(=N)c1-c1ccc(Cl)cc1 [euspeclibcmpd259] | 1.02 (inactive)
19 | NC[C@H]1O[C@H](OC2[C@@H](N)C[C@@H](N)[C@H](O[C@H]3O[C@H](CO)[C@@H](O)[C@H](N)[C@H]3O)[C@H]2O)[C@H](O)[C@@H](O)[C@@H]1O (stereo not given in full) [euspeclibcmpd168] | -0.199 (inactive)
20 | Cc1ccc(N2CC(C(=O)NCCCn3ccnc3)CC2=O)c(F)c1 (stereo not given) | 1.07 (inactive)
